PubChem BioAssay AID1159580 (chemical genetic matrix, 2015)
“And” between values parts separate entries of the source, which are not always exact repeats. Equal values may be shown once. Among all 5,500 compounds or so, about 2,000 (36%) were called active. About 18% were inconclusive and are not listed. Cut-off read from the data, not from the text of the source: active = normalized growth mostly below about 0.91 (no sharp cut-off); inconclusive = no clear call, values can overlap the other calls; inactive = mostly above about 0.92. The list shows a part of the results. The source holds several records for some structures; these can differ, active in one and inactive in another.

Experiment: chemical genetic growth profiling, strain panel (AID 1159580);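 note: tested at 20 µM; growth read once vehicle control cultures reached saturation at 30 °C; 1 = growth at the plate median or of vehicle wells; lower values mean less growth of the strain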
Details: S. cerevisiae deletion strains, growth OD

Measured: normalized growth

CSc1ccc2c(c1)N(CCC1CCCCN1C)c1ccccc1S2 (stereo not given)
active: locus YAL013W, strain DEP1, stronger effect = lower value 0.161 and 0.864 | locus YAL026C, strain drs2, stronger effect = lower value 0.23 | locus YBR009C, strain hhf1, stronger effect = lower value 0.877 | locus YBR021W, strain FUR4, stronger effect = lower value 0.195 | locus YBR229C, strain ROT2, stronger effect = lower value 0.451 | locus YBR279W, strain paf1, stronger effect = lower value 0.924 | locus YCL029C, strain bik1, stronger effect = lower value 0.169 | locus YDL035C, strain GPR1, stronger effect = lower value 0.0738 | locus YDL074C, strain BRE1, stronger effect = lower value 0.0864 | locus YDL101C, strain DUN1, stronger effect = lower value 0.0947 | locus YDL134C, strain PPH21, stronger effect = lower value 0.0681 | locus YDL192W, strain arf1, stronger effect = lower value 0.0652 | locus YDR069C, strain doa4, stronger effect = lower value 0.891 | locus YDR101C, strain arx1, stronger effect = lower value 0.419 | locus YDR137W, strain rgp1, stronger effect = lower value 1.35 [resistant] | locus YDR162C, strain NBP2, stronger effect = lower value 0.0524 | locus YDR195W, strain ref2 1.37 [resistant] | locus YDR318W, strain mcm21, stronger effect = lower value 0.116 | locus YDR388W, stronger effect = lower value 0.0641 | locus YDR502C, strain sam2, stronger effect = lower value 0.123 | locus YEL061C, strain CIN8, stronger effect = lower value 0.196 | locus YER015W, strain faa2, stronger effect = lower value 0.842 | locus YER155C, strain BEM2, stronger effect = lower value 0.789 | locus YER167W, strain BCK2, stronger effect = lower value 0.118 | locus YFR010W, strain ubp6, stronger effect = lower value 0.781 | locus YGL086W, strain mad1, stronger effect = lower value 0.0828 | locus YGL248W, strain PDE1, stronger effect = lower value 0.0643 | locus YGR135W, strain pre9, stronger effect = lower value 0.189 | locus YGR229C, strain SMI1, stronger effect = lower value 0.06 | locus YGR252W, strain gcn5, stronger effect = lower value 0.161 | locus YHR027C, strain rpn1, stronger effect = lower value 0.844 | locus YHR079C, strain IRE1 (second series), stronger effect = lower value 0.374 | locus YHR094C, strain hxt1, stronger effect = lower value 0.304 | locus YHR129C, strain ARP1, stronger effect = lower value 0.0924 | locus YHR200W, strain rpn10, stronger effect = lower value 0.26 | locus YIL066C, strain RNR3, stronger effect = lower value 0.0646 | locus YIL073C, strain SPO22, stronger effect = lower value 0.0996 | locus YIR030C, strain dcg1, stronger effect = lower value 0.227 | locus YJL095W, strain BCK1 (second series), stronger effect = lower value 0.894 | locus YJL134W, strain LCB3, stronger effect = lower value 0.9 | locus YJL168C, strain set2, stronger effect = lower value 0.098 | locus YJL187C, strain SWE1 (second series), stronger effect = lower value 0.0709 | locus YJR043C, strain POL32, stronger effect = lower value 0.0862
0.0681 (active) and 0.997 (inactive): locus YJL095W, strain BCK1, stronger effect = lower value
0.0522 (active) and 0.997 (inactive): locus YHR030C, strain SLT2, stronger effect = lower value
inactive: locus YAL021C, strain ccr4, stronger effect = lower value 0.939 | locus YAL030W, strain snc1, stronger effect = lower value 0.985 | locus YAL040C, strain CLN3, stronger effect = lower value 1.07 | locus YBL061C, strain skt5, stronger effect = lower value 0.963 | locus YBR023C, strain chs3, stronger effect = lower value 0.923 | locus YBR171W, strain sec66, stronger effect = lower value 1.03 | locus YBR231C, strain swc5, stronger effect = lower value 0.94 | locus YCL011C, strain gbp2, stronger effect = lower value 0.94 | locus YCL016C, strain dcc1, stronger effect = lower value 0.951 | locus YCL061C, strain MRC1 (second series), stronger effect = lower value 0.991 | locus YCL069W, strain vba3, stronger effect = lower value 1.01 | locus YCR088W, strain abp1, stronger effect = lower value 1.01 | locus YDL005C, strain med2, stronger effect = lower value 1.05 | locus YDL040C, strain nat1, stronger effect = lower value 1.01 | locus YDL185W, strain tfp1, stronger effect = lower value 1.01 | locus YDR001C, strain nth1, stronger effect = lower value 1.02 | locus YDR150W, strain NUM1, stronger effect = lower value 0.972 | locus YDR159W, strain sac3, stronger effect = lower value 0.977 | locus YDR297W, strain sur2, stronger effect = lower value 0.962 | locus YDR334W, strain swr1, stronger effect = lower value 1.04 | locus YDR335W, strain msn5, stronger effect = lower value 0.967 | locus YDR363W, strain ESC2, stronger effect = lower value 0.894 | locus YDR392W, strain spt3, stronger effect = lower value 1.12 | locus YEL003W, strain gim4, stronger effect = lower value 0.971 | locus YEL037C, strain rad23, stronger effect = lower value 1.01 | locus YEL061C, strain CIN8 (second series), stronger effect = lower value 1.02 | locus YER002W, strain NOP16, stronger effect = lower value 1.01 | locus YER016W, strain bim1, stronger effect = lower value 0.992 | locus YER110C, stronger effect = lower value 0.916 | locus YER111C, strain swi4, stronger effect = lower value 1.01 | locus YER155C, strain BEM2 (second series), stronger effect = lower value 1.05 | locus YGL078C, strain dbp3, stronger effect = lower value 1.01 | locus YGL167C, strain pmr1, stronger effect = lower value 1.01 | locus YGL173C, strain kem1, stronger effect = lower value 0.966 | locus YGL227W, strain vid30, stronger effect = lower value 1.04 | locus YGL240W, strain doc1, stronger effect = lower value 0.955 | locus YGL253W, strain hxk2, stronger effect = lower value 0.948 | locus YHR013C, strain ard1, stronger effect = lower value 1.01 | locus YHR079C, strain IRE1, stronger effect = lower value 0.979 | locus YHR142W, strain chs7, stronger effect = lower value 0.962 | locus YIL125W, strain kgd1, stronger effect = lower value 1.01 | locus YJL092W, strain hpr5, stronger effect = lower value 0.994 | locus YJL115W, strain asf1, stronger effect = lower value 1.01 | locus YJL129C, strain trk1, stronger effect = lower value 1.07 | locus YJL154C, strain vps35, stronger effect = lower value 1.03 | locus YJL164C, strain tpk1, stronger effect = lower value 0.977 | locus YJL166W, strain qcr8, stronger effect = lower value 0.97 | locus YJL187C, strain SWE1, stronger effect = lower value 0.939 | locus YJR066W, strain TOR1, stronger effect = lower value 0.937
0.194 (active) and 1.01 (inactive): locus YGR078C, strain PAC10, stronger effect = lower value
